Compound activity: PubChem, National Center for Advancing Translational Sciences (NCATS)
Pf growth 48h: P. falciparum growth inhibition at 48 hours (one generation) | Potency, µM (series often up to 28.7 µM), for inactives: at the top dose activity change, negative = inhibition, hits mostly inhibitors | AID 504832 | actives 5.9% (n = 310,000) | P. falciparum luciferase growth in erythrocytes, 48 h; further: potency means the concentration at half of the fitted maximal effect; on the % scale 0 is the no-effect control and ±100 the full control effect
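Luciferase-expressing P. falciparum in infected erythrocytes (2% hematocrit, 0.1% parasitemia final) in RPMI 1640/0.5% Albumax were exposed to compound for 48 hours at 37 C, 5% CO2; growth read as luminescence.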
Sm TGR inh: S. mansoni TGR enzyme inhibition. Potency, µM (doses to about 114 µM), inactives show top-dose activity change, negative = inhibition, hits mostly inhibitors. purified TGR, DTNB reduction, TNB absorbance 405 nm. Q962Y6. actives 3% (n = 360,000); further: potency means the concentration at half of the fitted maximal effect; on the % scale 0 is the no-effect control and ±100 the full control effect; nearly all actives have a fitted effect of over 60% in size
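TGR 20 nM + NADPH 100 uM (dispensed conc.), cpd preinc 15 min RT; start with NADPH (500 uM addition) then DTNB (15 mM addition). Kinetic TNB absorbance, 405 nm filter. Four-parameter Hill fit across titration.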
NS1 function inh: influenza NS1 inhibition. AID 2326. Potency, µM (series often up to 46.1 µM), without a hit: at the highest dose activity, positive = more growth. actives 0.4% (n = 270,000); calls by dose curve; further: potency means the concentration at half of the fitted maximal effect; actives are rising curves; nearly all actives have a fitted effect of over 50% in size
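Compounds were scored for reversing the slow growth caused by influenza A NS1 in S. cerevisiae, measured by optical density at 600 nm. Assay medium contained 2% galactose at pH 6.0; NS1-free yeast of the same strain were the positive control.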
Pf growth 96h: P. falciparum growth inhibition at 96 hours. P. falciparum luciferase reporter growth, 96 h. Potency, µM (highest dose often 28.7 µM), without a hit: at the highest dose activity change, negative = inhibition, most hits filed as inhibitors. actives 6.9% (n = 320,000); further: potency means the concentration at half of the fitted maximal effect; on the % scale 0 is the no-effect control and ±100 the full control effect
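P. falciparum expressing integrated firefly luciferase, in erythrocytes at 2% hematocrit, 0.05% parasitemia, incubated with compounds 96 h at 37 C, 5% CO2. Growth inhibition read as loss of luminescence; two-generation exposure targets delayed-death apicoplast inhibitors.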
CHX counter: affects cycloheximide protein synthesis inhibition readout, counter-screen | cell reporter, cycloheximide protein synthesis inhibition counterscreen | max response, % | actives 12% (n = 300,000) | AID 2314; in the data active means max response mostly above about 13%, no sharp cut-off; inactive means mostly below about 14%; further: read at 38.3 µM for the half of the compounds with a filed dose; 0% is about no effect
Shiga inhibitor: blocks Shiga toxin action in Vero cells; Vero cells, Shiga toxin protein synthesis inhibition reporter; inhibition, % at 38.7 µM; actives 9.2% (n = 290,000); in the data active means inhibition mostly above about 28%, no sharp cut-off; inactive means mostly below about 43%; further: 0% is about no effect
The depositor's hits bear a star; ? = inconclusive; . = not tested or not shown; [ ] = remark or other dose. Compounds with a hit are over-represented: about 21% of the library has one in this group of screens. Unless noted, the call rests on the fitted dose curve; in most records, active means well fitted curve in the direction sought with a large enough effect; inconclusive means small, poorly fitted or top-dose-only effect, or another doubt; inactive means no such curve, though single readings can be large; an effect the other way counts as inactive or inconclusive.

SMILES	Pf growth 48h	Sm TGR inh	NS1 function inh	Pf growth 96h	CHX counter	Shiga inhibitor
Cc1ccc(NC(=O)CCn2c(=O)c3cccn3c3ccccc32)c(C)c1	?	-0.7%	-6.6%	13.1µM*	-2.9	-8.8
Clc1ccc2nc(N3CCNCC3)nc(-c3ccccc3)c2c1	11.7µM*	-6.1%	9.3%	9.0%[5.75 µM]	-0.9	-17.3
COc1ccc([N+](=O)[O-])cc1NC(=S)Nc1ccccc1	.	28.2µM*	-2.3%	-0.2%	-5.0	-10.4
OCc1ccccc1OCCCOc1cccc2cccnc12	22.3%	-1.2%	-35.8%	?	26.3*	53.2*
CC(C)(C)c1ccc(NC(=O)CSc2nnc(-c3n[nH]c4ccccc34)o2)cc1	80.2%	1.9%	8.9%	10.9%	26.2	37.3*
CCS(=O)(=O)N1CCCC(c2nc(-c3cccc(OC)c3)no2)C1 (centres undefined)	112.1%	6.3%	-14.7%	-26.2%	42.0*	103.7*
CCC(=O)c1ccc(N2CCCCCC2)c(F)c1	59.2%	-13.7%	-67.1%	-20.0%	35.0*	54.1*
Cc1nc(C(=O)N2CCc3c([nH]c4ccccc34)C2c2cc(F)ccc2F)cs1 (centres undefined)	10.4µM*	6.3%	-9.2%	28.2%	24.1*	39.9*
Cc1cccc2c(SCC(=O)NCC3CCCO3)nc(-c3ccc(F)cc3)nc12 (centres undefined)	18.5%	4.4%	-1.5%	7.4%	-0.8	-7.9
COc1ccc(/C=C2\SC(=S)N(CCCC(=O)Nc3cccc(C(=O)O)c3)C2=O)cc1OC	?	-15.2%	-10.2%	?	-5.5	-28.4
COc1ccc(CN2CCN(Cc3c[nH]c4ccccc34)CC2CCO)c(F)c1 (centres undefined)	-27.4%	12.0%	-2.6%	?	-2.6	-7.8
CCc1cc(C(=O)Cc2ccccn2)c(O)cc1O	.	-10.3%	2.4%	-1.9%	6.8	40.6
COCCNC(=O)c1ccc2c(c1)ncn2-c1cccc(C)c1	33.9%	-0.7%	1.4%	?	15.4*	29.9
CCOC(=O)c1c(C)[nH]c(C)c1S(=O)(=O)N1CCC(C(=O)NCc2cccc(OC)c2)CC1	.	29.0%	.	.	.	.
COc1ccccc1N1C(=O)NC(=O)/C(=C/c2ccc([N+](=O)[O-])s2)C1=O	16.0%	5.62µM*	0.0%	16.6%	-1.0	16.9
O=C(O)CSc1nnc(-c2ccco2)o1	38.3%	9.3%	1.8%	?	-2.8	-10.8
COc1cc(C(=O)ON=C2C=C(C)C(=O)C(C)=C2)cc(OC)c1OC	-24.5%	-4.2%	-10.3%	30.3%	7.8	-26.2
Cn1c(-c2cnn(-c3ccccc3)c2-n2cccc2)n[nH]c1=S	-29.6%	-3.6%	.	?	7.8	-3.4
Cc1ccc(NC(=O)CSc2nc3ccc(Br)cc3[nH]2)c(C)c1	.	-2.9%	.	.	.	.
O=C(Oc1ccc(C(=S)N2CCC(O)CC2)cc1)c1ccc(Cl)cc1	-1.0%	-17.9%	-1.7%	-28.0%	36.9*	35.2
Cc1nc2ccc(S(=O)(=O)N3CCN(S(=O)(=O)c4c(F)cccc4F)CC3)cc2s1	.	.	.	.	-10.5	-6.0
CC(C(=O)Nc1ccncc1)(c1ccccc1)c1ccccc1	?	.	0.6%	10.4µM*	-2.5	-15.2
O=C(Nc1cccc(-c2nc3cccnc3s2)c1)c1cccnc1Cl	?	10.5%	-64.6%	?	17.6*	30.9*
CCOc1cc(/C=C2/C(=N)N3C(=NC2=O)SN=C3S(=O)(=O)C(C)C)ccc1OC(=O)c1ccco1	-8.1%	-23.9%	-4.6%	8.28µM*	-1.4	3.0
Cc1c(O)ccc2c(CN3CCN(C/C=C/c4ccccc4)CC3)cc(=O)oc12	2.62µM*	-25.1%	-0.4%	?	-2.5	18.6
SMILES	Pf growth 48h	Sm TGR inh	NS1 function inh	Pf growth 96h	CHX counter	Shiga inhibitor
CCCCC(CC)COC(=O)CC(C(=O)OCC(CC)CCCC)S(=O)(=O)O (centres undefined)	-4.0%	.	.	-1.6%	-5.5	-6.9
Cc1ccc(CNC(=O)c2ccc3c(c2)c(C)c(C)n3Cc2ccc(Cl)cc2)o1	.	6.2%	.	.	.	.
COc1cccc(NC(=O)c2ccc(NC(=O)C(C)(C)C)cc2)c1	192.2%	-5.7%	-2.8%	30.9%	54.2*	56.1*
Cc1nc(CC(=O)Nc2cc(Cl)ccc2C)cs1	.	-5.5%	.	.	.	.
Cc1ccc(N2CCN(C(=O)c3cnn(-c4ccc(C)c(C)c4)c3C3CCNCC3)CC2)c(C)c1	.	-5.2%	.	.	.	.
Nc1ccccc1C(=O)N=Nc1[nH]c(N)c2ccccc12	105.0%	-2.4%	11.2%	?	43.6*	16.2*
